# Assay results taken from PubChem BioAssay AID686978 (National Center for Advancing Translational Sciences (NCATS), 2013).
# Screen size: about 420,000 compounds; about 64,000 (15%) were called active. Another 27% or so got no clear call; they are omitted. Calls follow the shape of the dose curve; as a rule, active = well fitted inhibition curve with a large enough effect; inconclusive = small, poorly fitted or top-dose-only effect; inactive = flat fitted curve, though single readings scatter. Only a sample is shown. Where a call stands in place of a potency, no number is given.
# Assay: qHTS for Inhibitors of human tyrosyl-DNA phosphodiesterase 1 (TDP1): qHTS in cells in absence of CPT; also: nearly all actives have a fitted effect of over 55% in size
# Conditions: DT40 Tdp1-/- hTDP1 cells, no CPT, ATP luminescence, 48 h; activity change, negative = growth inhibition: at 46.2 µM (top of the series)
# Method in brief: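 A cellular qHTS used chicken DT40 cells lacking endogenous Tdp1 but carrying stably transfected human TDP1. Compounds were applied without camptothecin, and cell growth kinetics were judged by ATP-dependent luminescence after ≥48 hr.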
# Potency is read from the fitted curve at half-maximal effect.
row,SMILES,Potency
1,COc1ccc(CCNC(=O)COC(=O)C2CC2C)cc1 (stereo not drawn),inactive
2,CCOC(=O)c1ccc(NC(=O)CCS(=O)(=O)c2ccc(C)cc2)cc1,20.6 µM (active)
3,Cn1cnc([N+](=O)[O-])c1Nc1ccccc1O,inactive
4,CC(C)Cn1c(N2CCN(C(=O)/C=C/c3ccccc3)CC2)nc2ccccc21,9.2 µM (active)
5,CC1CCCCC1NC(=O)COC(=O)Cc1ccc(Cl)cc1 (stereo not drawn),inactive
6,N#C/C(=C1/CCCN1)c1ccccn1,inactive
7,CC1=CC(C)(C)Nc2ccc(OC(=O)CN3C(=O)C4CCCCC4C3=O)cc21 (stereo not drawn),2.31 µM (active)
8,CCN(CC)CCn1c(N)c(S(=O)(=O)c2ccccc2)c2nc3ccccc3nc21,18.4 µM (active)
9,O=C(/C=C/c1ccc([N+](=O)[O-])o1)NNC(=O)c1ccc(F)cc1,1.84 µM (active)
10,Cc1onc(-c2c(Cl)cccc2Cl)c1C(=O)c1c[nH]c(C(=O)NC2CC2)c1,inactive
11,O=C(NC1CCCCC1)n1c(=O)oc2cc(S(=O)(=O)N3CCCCC3)ccc21,inactive
12,CCOc1ccccc1C1CC(c2ccc(Cl)cc2)Nc2nc(N)nn21 (stereo not drawn),16.4 µM (active)
13,CCc1ccc(NC(=O)Cn2nnc(C(=O)NCc3ccc4c(c3)OCO4)c2N)cc1,inactive
14,CC(CN1CCOCC1)c1ccccc1 (stereo not drawn),inactive
15,CC(=O)OCCN(CCCn1c(-c2ccncc2)nc2ccccc21)c1nc(-c2ccc(C)cc2)cs1,inactive
16,N#C/C(=C(/O)COc1cccc2ccccc12)c1nc2ccccc2[nH]1,inactive
17,CSc1ncccc1C(=O)Nc1nc2ccc(F)cc2s1,inactive
18,COc1ccc(/C=C/C(=O)NC(=S)NN2CCCCC2c2cccnc2)cc1 (stereo not drawn),inactive
19,Cn1c(=O)n(Cc2c(F)cccc2Cl)c(=O)c2c1nc1n2CCN1c1ccc(F)cc1,inactive
20,O=C1CCCN1C(=O)COc1ccc([N+](=O)[O-])cc1,inactive
21,CC(Sc1nc(-c2ccccc2)cc(C(F)(F)F)n1)C(=O)Nc1ccc2c(c1)OCO2 (stereo not drawn),inactive
22,CC1CN(/C=C/C(=O)C(F)(F)F)CC(C)O1 (stereo not drawn),inactive
23,CC(C)(C)c1ccccc1NC(=O)CN1C(=O)NC2(CCCC2)C1=O,inactive

row,SMILES,Potency
1,CCCC(NC(=O)c1ccco1)c1nc2ccccc2[nH]1 (stereo not drawn),inactive
2,CCCn1c(=O)c2ccccc2n2c(SCC(=O)/C(C#N)=C(\C)N)nnc12,inactive
3,CCOc1ccc(NC(=O)c2ccc(NC(=O)C3CCCO3)cc2)cc1 (stereo not drawn),inactive
4,O=C(COC(=O)c1ccc(O)cc1)Nc1nccs1,inactive
5,Cn1cnnc1Sc1ccc(CN2CCN(C3CCCC3)C(CCO)C2)o1 (stereo not drawn),inactive
6,O=S1(=O)CCN(Cc2ccccc2)CC1,inactive
7,COc1ccc(CN(C)CCn2cc(C(=O)N3CCSCC3)nn2)cc1C,inactive
8,COCCNC(=S)N(CCc1c(C)[nH]c2ccc(C)cc12)Cc1cccnc1,inactive
9,CCCCc1ccc(S(=O)(=O)NC(=O)C2(C)CCN2C(=O)c2ccccc2)cc1 (stereo not drawn),inactive
10,Cc1cc(C)n(C(=O)c2ccc(C)c(S(=O)(=O)N3CCOCC3)c2)n1,inactive
11,COCc1c(C(=O)N/N=C(\C)c2ccncc2)nnn1-c1nonc1N,inactive
12,CC(C)C(C)(C#N)NC(=O)CSc1nc2scc(-c3ccccc3)c2c(=O)[nH]1 (stereo not drawn),inactive
13,Cc1nc(SCc2ccc(F)cc2)c([N+](=O)[O-])[nH]1,inactive
14,CCO[C@@H]1OC(C(=O)N2CCOCC2)=C[C@H](C)[C@H]1CCCO,inactive
15,Cc1cn(C)c(=O)n(C)c1=O,inactive
16,O=C1CCC/C=C\C[C@@H](CC(=O)N(CCO)Cc2ccccc2)C(=O)NCCO1,inactive
17,COC(=O)C1(C)NC(c2ccccc2OC)C2C(=O)N(c3ccccc3)C(=O)C21 (stereo not drawn),inactive
18,O=S(=O)(NCc1cccnc1)c1ccc(Br)s1,inactive
19,COC(=O)c1cn(CC(=O)NCc2cccs2)c2ccccc12,inactive
20,CCOC(=O)c1csc(CCNC(=O)c2oc3c(Cl)cc(C)cc3c2C)n1,20.6 µM (active)
21,O=C(O)CCN(Cc1ccccc1)S(=O)(=O)c1c(Cl)cccc1Cl,inactive
22,Cc1ccc2nc(-c3ccncc3)cc(C(=O)Nc3ccc(OC(F)F)cc3)c2c1,9.2 µM (active)
23,CCCCCc1ccc(-c2cn(Cc3ccc4ccccc4c3)nn2)cc1,inactive

row,SMILES,Potency
1,O=C(NNC(=O)C1CCC1)c1ccccc1,inactive
2,CC(Sc1nncn1C)C(=O)Nc1cc(C(F)(F)F)ccc1N1CCOCC1 (stereo not drawn),inactive
3,COc1cc(C(=O)NCCOC(=O)c2cccc(N(C)C)c2)cc(OC)c1OC,inactive
4,NC(=O)Cc1nc2scc(-c3ccc(Cl)cc3)c2c(=O)[nH]1,inactive
5,O=C(NC1CCN(C(=S)Nc2ccc(Cl)cc2)CC1)C1CCCCC1,inactive
6,O=C1CC(c2cccc(Br)c2)C2=C(CCCC2=O)N1 (stereo not drawn),inactive
7,O=C(c1ccccc1Cl)N(Cc1ccccc1F)N1C(=O)CCCC1=O,inactive
8,Cc1ccccc1OCC(=O)NNC(=O)c1cc(S(=O)(=O)N(C)C)ccc1N1CCCC1,inactive
9,CC(=O)c1cc(-c2ccccc2)n(CC(=O)NC2CCCCC2)c1C,inactive
10,Nc1nnn(CC(=O)N/N=C/c2ccc(O)cc2)n1,inactive
11,O=C(CNC(=O)c1ccc(Br)o1)Nc1ccccc1,inactive
12,CCOC(=O)N1CCN(C(=O)c2cn(C)c3ccc(S(=O)(=O)N(CC)CC)cc3c2=O)CC1,inactive
13,COc1ccc2[nH]cc(CCNc3cc(-c4ccccc4CN(C)C)ncn3)c2c1,inactive
14,CCC(C)CN1CCC(CO)(Cc2ccccc2Cl)CC1 (stereo not drawn),inactive
15,CC(C)c1nc(CNC(=O)CC2C(=O)NCCN2Cc2cccc(F)c2F)cs1 (stereo not drawn),inactive
16,Cc1cccc(C)c1NC(=O)CNC(=O)C1CCCC1,inactive
17,Cc1nc(CNS(=O)(=O)c2cc([N+](=O)[O-])ccc2C)cs1,inactive
18,COc1ccc(-c2cc(C(F)(F)F)n3nc(C(=O)N4CCOCC4)c(Cl)c3n2)cc1,29.1 µM (active)
19,N#Cc1cccc(-c2ccc3ncnc(NCc4cccs4)c3c2)c1,23.1 µM (active)
20,COc1cc(OC)cc(C(=O)OCC(=O)Nc2ccc(F)cc2F)c1,inactive
21,CCCCN(C(=O)c1ccc(OC(F)(F)F)cc1)c1c(N)n(CCC)c(=O)[nH]c1=O,inactive
22,Cc1cc2[nH]ncc2cc1NC(=S)NC(=O)c1ccccc1,18.4 µM (active)
23,CSc1nc(-c2ccco2)nn1C(=O)c1ccccc1Cl,inactive

row,SMILES,Potency
1,COc1cc(CN2CCC(C(N)=O)CC2)ccc1OCc1ccccc1,inactive
2,CCOc1ccc(C(=O)NC(C(=O)NCc2ccccn2)C(C)C)cc1 (stereo not drawn),inactive
3,COc1ccc(NC(=O)CN(C)C(=O)CC2CCCCC2)cc1,inactive
4,COC(=O)c1ccc(CN2CCC(CO)(Cc3ccc(OC)cc3)CC2)cc1,inactive
5,COC(=O)CC1C(C)(C)C(OC(C)=O)C2CC3=C4CC(=O)OC(c5ccoc5)[C@]4(C)CCC3[C@@]1(C)C2=O (stereo partly drawn),inactive
6,CN1CCN(c2ccccc2NC(=O)COc2ccc(C3CCCCC3)cc2)CC1,16.4 µM (active)
7,CCOc1ccc(NC(=O)CCS(=O)(=O)c2ccc3c(c2)CCCN3C(=O)CC)cc1,inactive
8,COC(=O)Cn1c2ccc(C)cc2c2nc(C)sc21,inactive
9,Cc1cc(N)n(-c2ccc(S(=O)(=O)N3CCCC3)cc2[N+](=O)[O-])n1,inactive
10,O=C(CSc1nc2ccccc2nc1Cc1ccccc1)N1CCCCC1,18.4 µM (active)
11,COc1cccc(-c2cc(NCCc3c[nH]c4ccc(OC)cc34)ncn2)c1,23.1 µM (active)
12,CCc1nc2c(OCCC3CCCCC3)cccn2c1N(C)C(=O)c1ccco1,16.4 µM (active)
13,COC(=O)c1cc2nc(-c3ccccc3)cc(C(F)(F)F)n2n1,inactive
14,COc1ccc(NC(=O)CSc2nc3ccccc3c(=O)n2C)cc1,10.3 µM (active)
15,CCOC(=O)c1cnc(SCC(=O)Nc2ccccc2C(=O)OC)nc1N,23.1 µM (active)
16,NC(=O)c1ncn([C@@H]2O[C@H](CNCc3cnc(N4CCOCC4)s3)[C@@H](O)[C@H]2O)n1,inactive
17,CCc1nc2sc3c(Cl)ncnc3c2c2c1CCCC2,inactive
18,CC(C)(C)NC(=O)CN(C(=O)c1ccc(Cl)nc1)c1cccc2ccccc12,inactive
19,COc1ccc(/C=C2\CCc3ccccc3C2=O)c(OC)c1OC,20.6 µM (active)
20,CCN(CC)Cc1c(C(=O)N/N=C/c2cccc(OCc3ccc(F)cc3)c2)nnn1-c1nonc1N,inactive
21,O=S(=O)(Nc1ccc2cn[nH]c2c1)c1ccccc1,inactive
22,Cc1cccc(C(=O)O)c1[N+](=O)[O-],inactive
23,O=C(Oc1ccc(C(=S)N2CCOCC2)cc1)c1ccc(F)cc1,inactive

row,SMILES,Potency
1,Cc1cc(N2CCN(Cc3ccc4c(c3)OCO4)CC2)n2ncnc2n1,inactive
2,CN1CCN(C2=NCCO2)CC1,inactive
3,COc1ccc(C2/C(=C(/O)c3ccccc3)C(=O)C(=O)N2c2ncccn2)cc1OC (stereo not drawn),inactive
4,Cc1ccc2nc(C)cc(N/N=C/c3ccc(F)cc3)c2c1,inactive
5,COc1cc(/C=C2\C(=N)N3N=C(CC(=O)N4CCOCC4)SC3=NC2=O)cc(OC)c1OC,inactive
6,Cc1nc2ccc(C(=O)N/N=C/c3ccc(O)cc3)cc2[nH]1,inactive
7,COc1ccc(NS(=O)(=O)c2ccc(Oc3c(C#N)cccc3C#N)cc2)cc1,5.8 µM (active)
8,CCOC(=O)C1=C(N)N2C(=O)C(C)SC2=C(C(=O)OCC)C1c1cc(OC)c(OC)c(OC)c1 (stereo not drawn),inactive
9,O=C(CNC(=O)c1ccc(F)cc1)c1ccccc1,inactive
10,CC(=O)Nc1cccc(-c2cc(NC=O)c3ncc(-c4ccc(F)c(Cl)c4)n3c2)c1,16.4 µM (active)
11,COCc1cc(=O)[nH]c2cc(NC(=O)C(F)(F)F)c(C)cc12,inactive
12,O=[N+]([O-])c1ccc(NCCCO)c(C(F)(F)F)c1,inactive
13,COc1ccc(OCC(O)CN(C)C(=O)C(C)Oc2ccccc2)cc1 (stereo not drawn),inactive
14,Cn1c(SCC(=O)Nc2cccc(NC(=O)c3cccs3)c2)nnc1-c1ccncc1,inactive
15,CCCCN(C(=O)c1nn(C)c(=O)c2ccccc12)c1c(N)n(CCC)c(=O)[nH]c1=O,inactive
16,O=C(NC(=S)Nc1cccc(-c2ccc(CO)o2)c1)c1cccs1,25.9 µM (active)
17,COC(=O)c1ccc(NC(=O)c2cc3c(CO)cnc(C)c3oc2=Nc2cccc(C(N)=O)c2)cc1,inactive
18,Cc1cc2ccccc2n1CCC(=O)O,inactive
19,O=C(c1ccccn1)c1ncc(C(F)(F)F)cc1Cl,inactive
20,CCOc1ccc(-c2cc(C(=O)N/N=C/c3ccc(O)cc3)c3ccccc3n2)cc1,0.651 µM (active)
21,CC[C@]12c3[nH]c4ccc(Cl)cc4c3CCN1C(=O)[C@@H](CC(=O)NCCN1CCOCC1)C[C@@H]2C(=O)N1CCN(C(=O)C2CC2)CC1,inactive
